As usually defined, the AC50 is the midpoint of the concentration-response curve, whichever way the signal moves.

More than one record can exist for a structure, and the calls need not agree. The source made the active and inactive calls. Rule for the calls: active = hit-call score of the fitted dose curve at least 0.9, where 1 is the maximum; inactive = score below 0.9.

Read-out in assay [1]: Vascular endothelial growth factor receptor 2 (Homo sapiens) (UniProt P35968)
As to the kind of experiment: BSK_4H_VEGFRII: BioMAP Diversity Plus: 4H Assay for Vascular endothelial growth factor receptor 2 (VEGFR2) Biomarker Activity (AID 2283031). The settings on record: primary human endothelial cells (HUVEC); actives raise or lower the signal. In a few lines: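 ELISA read-out of VEGFRII in primary human umbilical vein endothelium, taken 24 h after chemical treatment. Responses are expressed relative to DMSO, with bidirectional fitting.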

Read-out in assay [2]: Human Leukocyte Antigen - DR isotype (HLADR), HLA-DRA (gene 3122)
Nature of the assay: BSK_BE3C_HLADR: BioMAP Diversity Plus: BE3C Assay for Human Leukocyte Antigen - DR isotype (HLADR) Biomarker Activity (AID 2283032). As to conditions: primary human bronchial epithelial cells; actives raise or lower the signal. In a few lines:
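Signal came from an ELISA for HLA-DR in human bronchial epithelial primary cells harvested 24 h after treatment; gain- and loss-of-signal fitting used DMSO controls as reference.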

Read-out in assay [3]: Vascular cell adhesion molecule 1 (VCAM1), VCAM1 (gene 7412)
Nature of the assay: BSK_4H_VCAM1: BioMAP Diversity Plus: 4H Assay for Vascular cell adhesion molecule 1 (VCAM1) Biomarker Activity (AID 2283033).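 Note: cell-surface VCAM-1 protein measured by ELISA.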 The settings on record: primary human endothelial cells (HUVEC); actives raise or lower the signal. In a few lines:
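Endpoint derived from bidirectional fitting against DMSO controls of VCAM-1 ELISA signal in umbilical vein endothelial cells sampled at 24 h following treatment.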

Read-out in assay [4]: Interferon-gamma inducible Protein 10 (IP10), CXCL10 (gene 3627)
Nature of the assay: BSK_BE3C_IP10: BioMAP Diversity Plus: BE3C Assay for Interferon-gamma inducible Protein 10 (IP10) Biomarker Activity (AID 2283034). As to conditions: primary human bronchial epithelial cells; actives raise or lower the signal. In a few lines:
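Using primary human bronchial epithelial cultures, the assay captures IP-10 by ELISA one day (24 h) after exposure. Parallel SRB staining of total protein flags overt cytotoxicity. Fits run bidirectionally relative to DMSO.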

Read-out in assay [5]: Monokine induced gamma interferon (MIG), CXCL9 (gene 4283)
As to the kind of experiment: BSK_BE3C_MIG: BioMAP Diversity Plus: BE3C Assay for Monokine induced gamma interferon (MIG) Biomarker Activity (AID 2283035).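 Note: MIG protein measured by ELISA in BE3C cultures after 24 h of dosing.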 As to conditions: primary human bronchial epithelial cells; actives raise or lower the signal. In a few lines: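 MIG level was determined by ELISA after 24 h chemical treatment of primary human bronchial epithelial cells. Values were fitted bidirectionally with DMSO as the negative control and activity baseline.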

Read-out in assay [6]: Plasminogen activator inhibitor-1 (PAI1), SERPINE1 (gene 5054)
As to the kind of experiment: BSK_BE3C_PAI1: BioMAP Diversity Plus: BE3C Assay for Plasminogen activator inhibitor-1 (PAI1) Biomarker Activity (AID 2283037). The settings on record: primary human bronchial epithelial cells; actives raise or lower the signal. In a few lines: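 PAI-1 biomarker levels in treated human bronchial epithelial cells are determined by ELISA at 24 h. Both increases and decreases relative to DMSO are fitted.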

Read-out in assay [7]: urokinase plasminogen activator (uPA), PLAU (gene 5328)
As to the kind of experiment: BSK_BE3C_uPA: BioMAP Diversity Plus: BE3C Assay for urokinase plasminogen activator (uPA) Biomarker Activity (AID 2283038).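 Note: uPA protein level quantified by ELISA in cell cultures; uPA read one day after compound addition.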 As to conditions: primary human bronchial epithelial cells; actives raise or lower the signal. In a few lines: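 Bronchial epithelial cells (human, primary); chemical 24 h; uPA by ELISA; bidirectional fit vs DMSO. SRB (0.1%, after 10% TCA fixation, 560 nm) in parallel cultures for cytotoxicity.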

Read-out in assay [8]: Urokinase-type plasminogen activator receptor (uPAR), PLAUR (gene 5329)
As to the kind of experiment: BSK_BE3C_uPAR: BioMAP Diversity Plus: BE3C Assay for Urokinase-type plasminogen activator receptor (uPAR) Biomarker Activity (AID 2283039).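 Note: uPAR protein level measured by ELISA on the cells; cells exposed to compound for one day before measurement.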 As to conditions: primary human bronchial epithelial cells; actives raise or lower the signal. In a few lines:
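A uPAR ELISA serves as the readout, taken 24 h after treating primary human bronchial epithelial cells. Responses in either direction are fitted against DMSO, which defines baseline activity.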

Read-out in assay [9]: Interleukin-6 (IL6), IL6 (gene 3569)
Nature of the assay: BSK_CASM3C_IL6: BioMAP Diversity Plus: CASM3C Assay for Interleukin-6 (IL6) Biomarker Activity for (AID 2283040). The settings on record: primary human coronary artery smooth muscle cells; actives raise or lower the signal.

Read-out in assay [10]: Tissue plasminogen activator (tPA), PLAT (gene 5327)
As to the kind of experiment: BSK_BE3C_tPA: BioMAP Diversity Plus: BE3C Assay for Tissue plasminogen activator (tPA) Biomarker Activity (AID 2283041).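 Note: tPA level quantified by ELISA one day after compound addition.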 The settings on record: primary human bronchial epithelial cells; actives raise or lower the signal. In a few lines:
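Bidirectional curve fitting relative to DMSO defined activity, with tPA detected by ELISA in chemically treated human bronchial epithelial primary cells at 24 hours.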

Read-out in assay [11]: Interleukin-8 (IL8), CXCL8 (gene 3576)
As to the kind of experiment: BSK_CASM3C_IL8: BioMAP Diversity Plus: CASM3C Assay for Interleukin-8 (IL8) Biomarker Activity (AID 2283042).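 Note: IL-8 protein level quantified by ELISA.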 As to conditions: primary human coronary artery smooth muscle cells; actives raise or lower the signal.

Read-out in assay [12]: Human Leukocyte Antigen - DR isotype (HLADR), HLA-DRA (gene 3122)
As to the kind of experiment: BSK_CASM3C_HLADR: BioMAP Diversity Plus: CASM3C Assay for Human Leukocyte Antigen - DR isotype (HLADR) Biomarker Activity (AID 2283043).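 Note: cell-surface HLA-DR protein level quantified by ELISA.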 The settings on record: primary human coronary artery smooth muscle cells; actives raise or lower the signal.

Read-out in assay [13]: Macrophage colony-stimulating factor (MCSF), CSF1 (gene 1435)
As to the kind of experiment: BSK_CASM3C_MCSF: BioMAP Diversity Plus: CASM3C Assay for Macrophage colony-stimulating factor (MCSF) Biomarker Activity (AID 2283044).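 Note: M-CSF protein amount quantified by ELISA after 24 h exposure.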 As to conditions: primary human coronary artery smooth muscle cells; actives raise or lower the signal.

Read-out in assay [14]: Low-density lipoprotein receptor (LDLR), LDLR (gene 3949)
As to the kind of experiment: BSK_CASM3C_LDLR: BioMAP Diversity Plus: CASM3C Assay for Low-density lipoprotein receptor (LDLR) Biomarker Activity (AID 2283045).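 Note: LDLR protein level on the cell surface quantified by ELISA.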 As to conditions: primary human coronary artery smooth muscle cells; actives raise or lower the signal.

Read-out in assay [15]: Monocyte Chemoattractant Protein-1 (MCP1), CCL2 (gene 6347)
As to the kind of experiment: BSK_CASM3C_MCP1: BioMAP Diversity Plus: CASM3C Assay for Monocyte Chemoattractant Protein-1 (MCP1) Biomarker Activity (AID 2283046).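 Note: MCP-1 level quantified by ELISA 24 h after dosing.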 As to conditions: primary human coronary artery smooth muscle cells; actives raise or lower the signal.

Assay [16] is described as follows: BSK_CASM3C_Proliferation: Cell Proliferation Assessment in the BioMAP Diversity Plus: CASM3C Assay (AID 2283047).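 Note: sulforhodamine B total protein stain as relative cell number at 560 nm; sub-confluent cells exposed 48 h before staining; fitted both ways against DMSO so gain or loss of cell number.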 As to conditions: primary human coronary artery smooth muscle cells.
Read-out in assay [17]: Monokine induced gamma interferon (MIG), CXCL9 (gene 4283)
Nature of the assay: BSK_CASM3C_MIG: BioMAP Diversity Plus: CASM3C Assay for Monokine induced gamma interferon (MIG) Biomarker Activity (AID 2283048).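 Note: MIG protein level measured by ELISA.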 The settings on record: primary human coronary artery smooth muscle cells; actives raise or lower the signal.

Read-out in assay [18]: serum amyloid A (SAA), SAA1 (gene 6288)
Nature of the assay: BSK_CASM3C_SAA: BioMAP Diversity Plus: CASM3C Assay for serum amyloid A (SAA) Biomarker Activity (AID 2283049).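 Note: SAA protein level quantified by ELISA.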 The settings on record: primary human coronary artery smooth muscle cells; actives raise or lower the signal.

Assay [19] in a line: BSK_CASM3C_SRB: Viability Assessment in the BioMAP Diversity Plus: CASM3C Assay (AID 2283050).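 Note: cells exposed to compound for 24 h.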 As to conditions: primary human coronary artery smooth muscle cells.
Read-out in assay [20]: Transforming growth factor beta 1 (TGFb1), TGFB1 (gene 7040)
As to the kind of experiment: BSK_BE3C_TGFb1: BioMAP Diversity Plus: BE3C Assay for Transforming growth factor beta 1 (TGFb1) Biomarker Activity (AID 2283036;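 note: TGF-b1 protein level measured by ELISA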). As to conditions: primary human bronchial epithelial cells; actives raise or lower the signal. In a few lines:
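In this human primary bronchial epithelial system, an ELISA quantified TGF-b1 one day after dosing. Endpoint changes in either direction were fitted relative to DMSO.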

Consider `COC(=O)C(F)(F)C(F)(F)OC(F)(C(F)(F)F)C(F)(F)OC(F)=C(F)F` (stereo not given), for which the outcome in assay [1], in [2], in [3], in assay [4], in assay [5] and in [6] was inactive. Also, the outcome in assay [7], in [8], in [9], in assay [10], in assay [11] and in assay [12] was inactive. Also, the result in assay [13], in assay [14], in assay [15], in assay [16], in [17] and in [18] was inactive. Moreover, the result in assay [19] was inactive.

Take `O=C(O)C(F)(OC(F)(F)C(F)(F)C(F)(F)F)C(F)(F)F` (stereo not given): the result in assay [1], in assay [2], in [3], in assay [4], in [5] and in assay [6] was inactive. Also, the result in [7], in [8], in [9], in [10], in [11] and in assay [12] was inactive. The outcome in [13], in [14], in assay [15], in assay [16], in assay [17] and in assay [18] was inactive. The outcome in assay [19] was inactive. For the same compound, the AC50 was 0.22 µM (active) in assay [6], 0.218 µM (active) in [13] and 5.17 µM (active) in [16].

For `CC(O)C(F)(F)C(F)(F)F` (stereo not given), the result in assay [1], in assay [2], in assay [3], in assay [4], in assay [5] and in assay [6] was inactive. For the same compound, the result in [7], in assay [8], in assay [9], in [10], in assay [11] and in assay [12] was inactive. The result in [13], in assay [14], in assay [15], in assay [16], in assay [17] and in assay [18] was inactive. Besides, in [19], the outcome was inactive.

For `CCOP(=S)(OCC)SCn1nnc2ccccc2c1=O`, the result in assay [1], in assay [2], in [3], in assay [4], in assay [5] and in assay [20] was inactive. Besides, the result in [6], in [7], in [8], in [9], in [10] and in assay [11] was inactive. Moreover, the outcome in assay [12], in assay [13], in assay [15], in assay [17], in assay [18] and in [19] was inactive. For the same compound, the half-maximal activity concentration (AC50) is 32.3 µM (active) in [14] and 20 µM (active) in [16].

Values taken from PubChem BioAssay (EPA / NIEHS).
